The values that follow come from ChEMBL document CHEMBL3988442, “University of Dundee, Small-Polar-MMV Screening Library” (2021).

For some assays here: Measured potencies and affinities stand elsewhere.

Common to all, as to parameters: scale not given: direction of the effect not stated beside the values
For test [1], the target named is Protein translocase subunit SecA (Escherichia coli (strain K12)) (UniProt P10408). The experiment in a line: Assay to Identify E. coli SecA ATPase Inhibitors. Format: functional. Particulars: 30 µM.
Test [2] deals with T1, Ubiquitin-activating enzyme e1, putative (Leishmania donovani (strain BPK282A1)) (UniProt E9BSI1).
T1 sequence (whole entry): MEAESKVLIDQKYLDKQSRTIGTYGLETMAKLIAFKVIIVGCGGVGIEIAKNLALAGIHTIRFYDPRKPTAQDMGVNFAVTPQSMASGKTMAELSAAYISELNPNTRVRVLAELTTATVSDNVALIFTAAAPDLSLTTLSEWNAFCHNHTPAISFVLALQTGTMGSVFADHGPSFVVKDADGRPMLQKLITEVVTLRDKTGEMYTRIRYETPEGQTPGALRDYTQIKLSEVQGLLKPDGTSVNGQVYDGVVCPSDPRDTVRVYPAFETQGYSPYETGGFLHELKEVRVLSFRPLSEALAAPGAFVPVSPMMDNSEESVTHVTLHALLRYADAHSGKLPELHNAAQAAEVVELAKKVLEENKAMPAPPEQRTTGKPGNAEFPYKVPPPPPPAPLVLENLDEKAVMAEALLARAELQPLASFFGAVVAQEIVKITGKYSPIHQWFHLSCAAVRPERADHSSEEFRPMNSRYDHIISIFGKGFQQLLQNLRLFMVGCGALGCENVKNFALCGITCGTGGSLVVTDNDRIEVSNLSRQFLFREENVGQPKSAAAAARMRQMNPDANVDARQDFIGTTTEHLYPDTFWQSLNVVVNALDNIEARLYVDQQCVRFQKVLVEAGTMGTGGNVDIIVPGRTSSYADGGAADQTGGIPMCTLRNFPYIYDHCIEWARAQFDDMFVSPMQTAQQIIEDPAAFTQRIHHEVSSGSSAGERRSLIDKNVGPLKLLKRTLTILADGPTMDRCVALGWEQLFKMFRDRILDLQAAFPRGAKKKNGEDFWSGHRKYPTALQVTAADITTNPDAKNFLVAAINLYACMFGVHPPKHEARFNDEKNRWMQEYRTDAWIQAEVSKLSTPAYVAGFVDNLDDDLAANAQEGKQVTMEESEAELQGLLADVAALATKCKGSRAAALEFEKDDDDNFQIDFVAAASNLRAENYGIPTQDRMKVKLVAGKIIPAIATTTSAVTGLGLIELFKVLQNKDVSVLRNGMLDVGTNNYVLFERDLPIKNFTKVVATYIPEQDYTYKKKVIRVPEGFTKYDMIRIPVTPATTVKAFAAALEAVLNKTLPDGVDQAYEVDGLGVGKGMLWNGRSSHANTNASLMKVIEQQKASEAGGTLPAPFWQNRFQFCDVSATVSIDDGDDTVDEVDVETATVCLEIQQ
The experiment in a line: Leishmania donovani Ubiquitin Activating Enzyme (LdE1). Format: functional. Conditions: 30 µM.

The target of test [3] is AMP-activated protein kinase, AMPK (Homo sapiens) (UniProt P54646+O43741+P54619+Q9UGJ0+Q9Y478+Q13131+Q9UGI9). The experiment in a line: AMP-dependent Kinase enzyme assay. An in vitro enzyme assay that detects ADP turnover that is directly proportional to AMPK activity. This uses naive AMPK that is activated during the assay with MK-8722. Conditions: 30 µM. Format: functional.

The target of test [4] is Sialic acid-binding Ig-like lectin 9 (Homo sapiens) (UniProt Q9Y336). The experiment in a line: Hs-Siglec9 ALPHAscreen SOP 20170721. Particulars: 10 µM. Background: Alpha assays give light when donor and acceptor beads are brought close together.
The next test relates to Trypanosoma cruzi. The experiment in a line: Trypanosoma cruzi phosphomannomutase and mannose-1-phosphate guanylyltransferase assay. It is filed as functional. Particulars: 10 µM.
In test [5] the target is T2, Arginase-2, mitochondrial (Homo sapiens) (UniProt P78540).
T2 sequence (whole entry): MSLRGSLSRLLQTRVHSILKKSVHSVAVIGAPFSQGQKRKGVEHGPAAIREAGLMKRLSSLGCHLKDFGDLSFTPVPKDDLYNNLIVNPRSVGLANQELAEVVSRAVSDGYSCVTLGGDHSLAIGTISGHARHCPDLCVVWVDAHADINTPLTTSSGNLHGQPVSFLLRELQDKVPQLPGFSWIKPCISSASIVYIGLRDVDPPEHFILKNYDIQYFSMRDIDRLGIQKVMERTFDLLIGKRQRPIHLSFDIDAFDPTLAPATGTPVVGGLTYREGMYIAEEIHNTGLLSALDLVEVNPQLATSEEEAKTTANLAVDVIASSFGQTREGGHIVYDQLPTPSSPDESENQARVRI
The experiment in a line: in vitro enzyme assay to detect the production of urea directly proportional to the activity of Arginase II. Further: in the data most compounds retested in dose-response had high values. It is filed as functional. Conditions: 33.3 µM.

Test [6] deals with T3, Proteasome subunit beta (Trypanosoma cruzi) (UniProt O96673).
T3 sequence (whole entry): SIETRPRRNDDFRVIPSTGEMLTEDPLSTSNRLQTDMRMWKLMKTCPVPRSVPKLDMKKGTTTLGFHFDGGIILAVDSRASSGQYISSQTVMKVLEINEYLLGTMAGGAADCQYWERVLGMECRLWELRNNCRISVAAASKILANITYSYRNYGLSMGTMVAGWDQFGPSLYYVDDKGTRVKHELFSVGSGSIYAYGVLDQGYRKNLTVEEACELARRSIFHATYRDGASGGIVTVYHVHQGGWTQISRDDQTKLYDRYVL
The experiment in a line: Trypanosoma cruzi proteasome chymotrypsin-like activity (TcProtChymo) assay. Further: in the data most compounds retested in dose-response had high values. It is filed as functional. Conditions: 9.37 µM.

The species entered for a further test is Homo sapiens. The experiment in a line: To identify inhibition of the IFN signalling (Jak-Stat) pathway via expression of an eGFP reporter gene under the control of an IFN-stimulated response element (ISRE) containing MxA promoter. It is filed as functional. Particulars: 30 µM.
For test [7], the target named is T4, Tyrosyl-tRNA synthetase, putative (Trypanosoma cruzi (strain CL Brener)) (UniProt Q4DSP6).
T4 sequence (whole entry): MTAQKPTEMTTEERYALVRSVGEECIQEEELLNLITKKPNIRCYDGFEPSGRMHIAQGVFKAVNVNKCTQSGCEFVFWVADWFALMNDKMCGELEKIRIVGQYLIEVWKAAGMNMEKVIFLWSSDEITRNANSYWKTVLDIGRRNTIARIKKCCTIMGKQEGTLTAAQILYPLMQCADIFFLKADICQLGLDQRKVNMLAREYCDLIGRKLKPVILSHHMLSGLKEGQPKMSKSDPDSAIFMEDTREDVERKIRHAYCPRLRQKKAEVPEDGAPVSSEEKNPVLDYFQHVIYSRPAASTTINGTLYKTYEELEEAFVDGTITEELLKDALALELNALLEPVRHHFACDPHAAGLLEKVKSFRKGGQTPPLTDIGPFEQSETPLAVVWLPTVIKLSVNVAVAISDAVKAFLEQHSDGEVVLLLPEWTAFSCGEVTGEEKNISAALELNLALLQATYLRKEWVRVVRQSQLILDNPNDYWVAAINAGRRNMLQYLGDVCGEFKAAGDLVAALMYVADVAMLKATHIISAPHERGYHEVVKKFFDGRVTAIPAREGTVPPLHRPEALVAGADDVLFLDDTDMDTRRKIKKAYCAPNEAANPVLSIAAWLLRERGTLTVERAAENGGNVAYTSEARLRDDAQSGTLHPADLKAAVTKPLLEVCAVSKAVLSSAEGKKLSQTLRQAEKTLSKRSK
The experiment in a line: Trypanosoma cruzi tyrosyl tRNA synthetase (TcYRS) _High Tyrosine SOP. Further: in the data most compounds retested in dose-response had high values. Format: functional. Conditions: 30 µM.

Test [8] addresses T4, Tyrosyl-tRNA synthetase, putative (Trypanosoma cruzi (strain CL Brener)). The experiment in a line: Trypanosoma cruzi tyrosyl tRNA synthetase (TcYRS) SOP. It is filed as functional. Conditions: 30 µM.
The target of test [9] is Chromo domain-containing protein 1 (Saccharomyces cerevisiae (strain ATCC 204508 / S288c) (Baker's yeast)) (UniProt P32657). The experiment in a line: ScCHD-1 Enzyme Inhibition Assay. Further: in the data most compounds retested in dose-response had high values. It is filed as functional. Particulars: 30 µM.
Chromo domain-containing protein 1 (Saccharomyces cerevisiae (strain ATCC 204508 / S288c) (Baker's yeast)), sequence (P32657 whole entry, the tested form may be a part): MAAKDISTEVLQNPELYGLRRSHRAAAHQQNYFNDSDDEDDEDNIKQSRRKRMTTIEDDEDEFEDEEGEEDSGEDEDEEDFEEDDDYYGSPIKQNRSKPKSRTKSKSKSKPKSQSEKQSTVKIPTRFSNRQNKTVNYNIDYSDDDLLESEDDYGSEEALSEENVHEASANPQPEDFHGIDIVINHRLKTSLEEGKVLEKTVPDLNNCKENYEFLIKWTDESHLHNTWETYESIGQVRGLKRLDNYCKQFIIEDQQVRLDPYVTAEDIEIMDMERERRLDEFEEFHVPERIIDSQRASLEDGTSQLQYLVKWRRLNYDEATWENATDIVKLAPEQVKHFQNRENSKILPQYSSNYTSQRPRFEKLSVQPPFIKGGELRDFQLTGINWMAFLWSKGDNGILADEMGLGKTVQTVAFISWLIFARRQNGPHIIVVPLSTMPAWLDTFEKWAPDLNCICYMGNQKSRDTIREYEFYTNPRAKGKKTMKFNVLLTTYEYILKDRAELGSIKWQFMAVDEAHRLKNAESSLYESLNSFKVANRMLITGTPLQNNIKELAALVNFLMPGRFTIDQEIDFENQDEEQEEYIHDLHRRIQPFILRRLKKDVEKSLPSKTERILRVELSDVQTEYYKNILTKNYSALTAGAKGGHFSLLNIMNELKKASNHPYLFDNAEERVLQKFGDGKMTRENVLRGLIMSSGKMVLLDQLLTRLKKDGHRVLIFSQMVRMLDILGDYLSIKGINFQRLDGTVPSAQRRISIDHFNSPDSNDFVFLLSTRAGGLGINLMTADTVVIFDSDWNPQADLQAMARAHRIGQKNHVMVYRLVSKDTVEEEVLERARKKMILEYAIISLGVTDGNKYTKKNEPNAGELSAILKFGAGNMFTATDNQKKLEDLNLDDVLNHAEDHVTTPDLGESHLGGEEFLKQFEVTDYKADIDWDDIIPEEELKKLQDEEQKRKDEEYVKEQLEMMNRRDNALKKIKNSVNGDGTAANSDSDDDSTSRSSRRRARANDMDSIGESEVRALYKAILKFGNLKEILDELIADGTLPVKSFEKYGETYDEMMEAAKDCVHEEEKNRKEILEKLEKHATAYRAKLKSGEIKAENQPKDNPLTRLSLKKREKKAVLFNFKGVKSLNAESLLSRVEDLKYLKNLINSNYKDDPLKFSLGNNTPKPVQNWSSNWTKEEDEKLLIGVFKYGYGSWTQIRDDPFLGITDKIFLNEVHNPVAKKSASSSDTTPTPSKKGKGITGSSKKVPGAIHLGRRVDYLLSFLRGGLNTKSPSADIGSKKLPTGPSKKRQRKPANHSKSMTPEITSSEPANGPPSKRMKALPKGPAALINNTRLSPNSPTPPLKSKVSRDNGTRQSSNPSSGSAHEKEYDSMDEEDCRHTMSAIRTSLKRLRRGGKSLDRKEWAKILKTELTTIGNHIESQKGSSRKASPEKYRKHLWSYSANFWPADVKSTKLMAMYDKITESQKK

Sialic acid-binding Ig-like lectin 9 (Homo sapiens), sequence (Q9Y336 whole entry): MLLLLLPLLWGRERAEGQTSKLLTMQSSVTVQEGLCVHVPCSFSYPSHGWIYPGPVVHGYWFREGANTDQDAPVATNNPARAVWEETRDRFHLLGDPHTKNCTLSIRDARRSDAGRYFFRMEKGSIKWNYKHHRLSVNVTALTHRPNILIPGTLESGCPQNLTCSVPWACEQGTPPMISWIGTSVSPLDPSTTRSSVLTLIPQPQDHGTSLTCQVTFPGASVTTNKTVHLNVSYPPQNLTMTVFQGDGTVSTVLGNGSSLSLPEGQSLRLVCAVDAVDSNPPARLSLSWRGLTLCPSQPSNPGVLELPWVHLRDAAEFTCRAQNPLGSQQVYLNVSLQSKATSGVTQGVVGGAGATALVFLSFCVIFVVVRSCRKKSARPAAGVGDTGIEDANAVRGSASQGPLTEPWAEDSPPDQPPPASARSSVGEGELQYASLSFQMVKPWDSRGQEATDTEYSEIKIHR
Protein translocase subunit SecA (Escherichia coli (strain K12)), sequence (P10408 whole entry): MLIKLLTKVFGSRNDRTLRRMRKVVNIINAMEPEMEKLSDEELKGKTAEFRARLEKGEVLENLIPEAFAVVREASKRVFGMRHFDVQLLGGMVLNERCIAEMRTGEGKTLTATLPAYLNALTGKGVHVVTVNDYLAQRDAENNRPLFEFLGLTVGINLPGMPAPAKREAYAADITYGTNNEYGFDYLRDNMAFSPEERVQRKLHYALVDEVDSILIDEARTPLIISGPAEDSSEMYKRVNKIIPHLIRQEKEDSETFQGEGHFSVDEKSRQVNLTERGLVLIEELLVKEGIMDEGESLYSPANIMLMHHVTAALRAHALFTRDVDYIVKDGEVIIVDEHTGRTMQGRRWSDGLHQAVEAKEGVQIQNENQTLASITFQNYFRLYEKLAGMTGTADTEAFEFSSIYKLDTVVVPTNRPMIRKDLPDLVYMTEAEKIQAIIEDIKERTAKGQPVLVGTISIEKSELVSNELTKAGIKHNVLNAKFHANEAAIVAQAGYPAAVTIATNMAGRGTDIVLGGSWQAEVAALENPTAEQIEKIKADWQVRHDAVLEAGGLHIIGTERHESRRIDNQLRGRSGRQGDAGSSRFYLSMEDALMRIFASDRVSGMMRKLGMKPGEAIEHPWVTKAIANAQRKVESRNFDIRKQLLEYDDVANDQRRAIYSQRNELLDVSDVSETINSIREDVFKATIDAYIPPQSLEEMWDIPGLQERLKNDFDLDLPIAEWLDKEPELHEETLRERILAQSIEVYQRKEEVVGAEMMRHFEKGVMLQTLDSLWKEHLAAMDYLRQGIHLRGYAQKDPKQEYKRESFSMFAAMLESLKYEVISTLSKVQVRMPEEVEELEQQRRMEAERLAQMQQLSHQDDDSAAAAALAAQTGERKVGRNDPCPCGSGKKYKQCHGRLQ

As to `CC(C)c1nc(C2CCCN(C(=O)CCCn3cncn3)C2)no1` (stereo not given), the Percent Effect in test [1] was -4.23%; in [2], 21.6%; in test [3] it was -6.76%; in test [4] it was 9.76%; with Trypanosoma cruzi, 2.36%; in test [5], -10.4%. Besides, the Percent Effect in test [6] was 12.1%; in the test listed under Homo sapiens, -60.1%; in test [7] it was 8.37%; in [8], 16.1%; in [9] it was -12.8%.

As for `Cc1nc(N2CCN(C)CC2)ncc1C(=O)N1CC(C)(C)C(C)(O)C1` (stereo not given), the Percent Effect in test [1] was -0.364%; in [2], 2.7%; in [3], 6.69%; in [4] it was -5.09%; in the test on Trypanosoma cruzi it was -9.09%; in test [5] it was -8.19%. The Percent Effect in test [6] was 13%; in the test filed under Homo sapiens it was 11.1%; in test [7] it was 0%; in [8], -16.1%; in test [9], 103%.

On to `O=C(Cc1ccc(F)cc1)N1CCn2cc(Cn3cccn3)nc2C1`, for which the Percent Effect in test [1] was -3.25%; in test [2], 10.8%; in test [3], 5.39%; in test [4], -3.22%; in the test with Trypanosoma cruzi, -1.66%; in [5], 6.69%. Besides, the Percent Effect in [6] was 8.12%; in the test filed under Homo sapiens, -1.16%; in [7] it was 5.41%; in test [8] it was 20.5%; in test [9], 0.365%.

Regarding `Cc1ccc(CNC(=O)N2CCCCC2CCNS(C)(=O)=O)cc1` (stereo not given), the Percent Effect in test [1] is -1.58%; in [2], 2.7%; in [3], 2.59%; in test [4] it was -1.08%; with Trypanosoma cruzi, -1.74%; in test [5] it was -15.2%. Besides, the Percent Effect is 12.6% in test [6]; 23.6% in the test listed under Homo sapiens; 2.65% in test [7]; 2.44% in test [8]; -4.89% in test [9].

Take `COc1ccnc(N2CCN(CC(=O)N3CCOCC3)CC2)n1`: the Percent Effect was -3.7% in test [1]; 18.4% in test [2]; 3.44% in test [3]; -1.28% in test [4]; -0.28% with Trypanosoma cruzi; -5.04% in [5]. Further, the Percent Effect in test [6] was 8.54%; in the test filed under Homo sapiens, -2.03%; in test [7], 8.37%; in [8], 18.5%; in [9] it was -6.56%.

As for `COc1cc2nc3n(c(=O)c2cc1OC)CCN(C)CC3`, the Percent Effect is -7.78% in [1]; 1.35% in test [2]; 11.9% in [3]; 1.61% in test [4]; -3.56% in the test with Trypanosoma cruzi; -3.48% in test [5]. In addition, the Percent Effect in test [6] is 0.312%; in the test listed under Homo sapiens it was 0.926%; in test [7] it was 2.15%; in test [8], 3.9%; in test [9] it was -5.62%.

For the molecule `Cc1ccc(=O)n(CC2(O)CCN(Cc3cc(C)c(O)c(C)c3)CC2)n1`, the Percent Effect is -6.97% in [1]; 23% in [2]; -6.19% in test [3]; 7.09% in test [4]; 6.52% in the test with Trypanosoma cruzi; -2.55% in [5]. Further, the Percent Effect in test [6] was 13.3%; in the test filed under Homo sapiens, -3.64%; in test [7], 2.15%; in test [8], 14.3%; in [9], 45.6%.

Turning to `COCCC(=O)N1CCC2(COCc3cnc(-c4ccccc4)nc32)C1` (stereo not given), the Percent Effect in test [1] is -1.59%; in test [2], 2.67%; in [3], 15.5%; in test [4] it was -0.802%; in the test with Trypanosoma cruzi, -7.48%; in test [5] it was 2.56%. Further, the Percent Effect in [6] was 1.15%; in the test listed under Homo sapiens it was 6.76%; in [7] it was -1.06%; in test [8], 3.85%; in [9] it was -0.943%.

`Cc1nc(C)n(C2CCCN(C(=O)c3cnc[nH]3)C2)n1` (stereo not given): the Percent Effect in test [1] was -4.48%; in test [2], -2.7%; in test [3], -9.26%; in [4], 8.79%; with Trypanosoma cruzi, -4.43%; in test [5], 2%. Besides, the Percent Effect in test [6] is -2.7%; in the test filed under Homo sapiens, 0.378%; in test [7] it was -5.42%; in test [8] it was 1.24%; in test [9] it was 6.8%.

For `O=C1[C@H]2CN(CC3CC3)C[C@H]2CN1Cc1cccc(F)c1`, the Percent Effect in test [1] is 1.22%; in [2], -56.8%; in test [3], 4.89%; in test [4] it was 3.99%; in the test with Trypanosoma cruzi, -0.0978%; in test [5], -0.955%. Further, the Percent Effect was 12.7% in test [6]; -14.7% in the test listed under Homo sapiens; 2.16% in test [7]; 2.56% in test [8]; 9.93% in [9].
